Assay outcomes from PubChem BioAssay.
HPGD inh: blocks human HPGD enzyme activity. AID 894. Potency, µM, usual class: inhibitors. 150,000 compounds, 4.3% hits. P15428. purified HPGD, NADH fluorescence kinetic, PGE2 substrate; active means well fitted inhibition curve with a large enough effect, not every such curve was filed as active; inconclusive means small, poorly fitted or top-dose-only effect, or another doubt; inactive means no such curve, though single readings can be large or run the other way
Target sequence (P15428 whole entry, looked up): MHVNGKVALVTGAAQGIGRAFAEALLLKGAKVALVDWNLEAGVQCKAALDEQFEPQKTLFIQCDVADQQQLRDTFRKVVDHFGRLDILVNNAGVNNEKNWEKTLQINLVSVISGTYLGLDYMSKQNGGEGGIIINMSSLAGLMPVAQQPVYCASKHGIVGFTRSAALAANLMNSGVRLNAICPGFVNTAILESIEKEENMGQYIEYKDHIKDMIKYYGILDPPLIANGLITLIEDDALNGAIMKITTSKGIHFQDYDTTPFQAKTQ
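20 nM HPGD preincubated 15 min at room temperature with compound in 50 mM Tris-HCl pH 8, 0.01% Tween 20. Started with 1 mM NAD+ and 30 uM prostaglandin E2; NADH fluorescence (360/450 nm) read 5 times over 30-s intervals, last minus first.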
p53ts 39C kill: p53ts cell cytotoxicity, nonpermissive temperature | H1299-p53A138V viability at 39C, ATP luminescence, 24 h | Potency, µM (doses to about 46.1 µM), most hits filed as cytotoxic | 130,000 compounds, 1.5% hits | AID 902; further: nearly all actives have a fitted effect of over 55% in size
p53ts 32C kill: kills p53ts cells at the permissive temperature. H1299-p53A138V at 32C, ATP luminescence viability, 24 h. Potency, µM (highest dose often 46.1 µM), actives largely listed as cytotoxic. 130,000 compounds, 0.93% hits; further: nearly all actives have a fitted effect of over 55% in size
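Viability by ATPlite luminescence after 24 h compound treatment (up to 46 uM) at the permissive 32C. Cells are H1299 carrying p53 A138V. Scale runs from DMSO basal to 100 uM tamoxifen as full kill; AC50 from Hill fits.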
12-hLO inh: blocks human 12-lipoxygenase activity. purified 12-hLO, xylenol orange hydroperoxide absorbance. 150,000 compounds, 0.12% hits. Potency, µM (titrated, usually from 57.1 µM), hits mostly inhibitors. P18054; further: nearly all actives have a fitted effect of over 55% in size
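150 nM 12hLO, 25 mM Hepes pH 7.0 + 0.01% Triton X-100; cpd preinc 15 min RT; 40 uM arachidonic acid, 30 min RT; Fe-XO 30 min; A573/A405 ratio as read-out.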
Numbers stand for hits; – = inactive; ? = inconclusive; · = no result given; ! = a repeat was not active; [ ] = dose if it differs, or a comment. The list is not random: actives were taken first. Their share in the collection is about 4.4%. Unless noted, the call rests on the fitted dose curve; in most records, active means well fitted curve in the direction sought with a large enough effect; inconclusive means small, poorly fitted or top-dose-only effect, or another doubt; inactive means no such curve, though single readings can be large; an effect the other way counts as inactive or inconclusive.

SMILES	HPGD inh	p53ts 39C kill	p53ts 32C kill	12-hLO inh
CN(C)c1ncc2ncc(=O)n(Cc3cccs3)c2n1	?	–	–	–
Cc1cc(C)cc(C(=O)Nc2nnc(SCC(=O)N3CCCc4ccccc43)s2)c1	?	–	·	–
Cc1ccc(C2=NN(CC(=O)NC(C)c3ccccc3)C(=O)CC2)cc1 (stereo unspecified)	·	–	–	·
CCN1CCN(c2cc(C)c3cc(NC(=O)c4cccc(Cl)c4)ccc3n2)CC1	·	2.5µM	14µM	·
O=S(=O)(c1ccc(-c2csc(-c3cccnc3)n2)cc1)N1CCCCC1	28µM	–	–	–
COc1ccc(Cn2nnc3c(=O)[nH]c(C4CCCN(C(=O)c5ccccc5)C4)nc32)cc1 (stereo unspecified)	13µM	?	–	–
CCn1c(SCC(=O)N2CCCc3ccccc32)nnc1-c1cccs1	–	–	–	–
c1ccc(CCc2nn3c(Cc4ccccc4)nnc3s2)cc1	11µM	–	–	–
c1ccc(-c2nc3nonc3nc2-c2ccccc2)cc1	–	13µM	?	–
Cc1sc(N)c(C(=O)c2cccc(C(F)(F)F)c2)c1C	–	–	–	–
CC1CCN(C(=O)CCCOc2ccc(Cl)cc2)CC1	2.82µM	–	–	–
COc1ccc(C(=O)O/N=C(\N)c2ccccc2)c(OC)c1	14µM	·	·	–
COc1cc(/C=N/NC(=O)c2cc(-c3ccccc3)n[nH]2)cc(OC)c1OC	?	–	–	–
CCOC(=O)c1c(C)c(C(=O)N2CCN(C(=O)c3ccco3)CC2)c(C)n1C	–	–	–	–
CCOC(=O)COc1ccc2ccccc2c1/C=C/[N+](=O)[O-]	3.5µM	·	·	–
Cc1onc(-c2ccccc2Cl)c1C(=O)Nc1ccc(-c2nnc3n2CCCCC3)cc1	16µM	–	–	–
CC(C)C(=O)Nc1ccc(Nc2ccccc2)cc1	–	–	–	–
Cc1nn(CC(=O)Nc2nnc(CC(=O)N3CCCC3)s2)c(=O)c2ccccc12	·	–	–	–
CC(C)NC(=O)/C(C#N)=C/c1ccc2c(c1)OCCO2	28µM	–	–	–
COc1cccc(-c2ccc(=O)n(CC(=O)Nc3ccc(C(=O)N4CCCC4)cc3)n2)c1	13µM	·	·	–
CC1=C(\C=C/C(C)=C/C=C\C(C)=C\C(=O)O)C(C)(C)CCC1	–	–	–	–
Cc1ccc(C)c(/C(O)=C2\C(=O)C(=O)N(CCCN3CCOCC3)C2c2cccnc2)c1 (stereo unspecified)	–	–	–	–
CC(=O)c1c(C)[nH]c(C(=O)N2CCCCCC2)c1C	12.6µM	–	–	–
O=C(NCc1cccc(F)c1)c1noc2c1CCCC2	20µM	–	–	–
Cc1cc(=O)n(Cc2ccccc2)c2c1c(C)nn2C	·	–	–	·
SMILES	HPGD inh	p53ts 39C kill	p53ts 32C kill	12-hLO inh
COc1ccc(-n2nnnc2S(=O)(=O)CC(=O)N2CCCCC2)cc1	14µM	?	20µM	–
c1ccc(CCNc2ncnc3c2cnn3-c2ccccc2)cc1	16µM	–	–	–
CC(Sc1ccccn1)C(=O)Nc1ccccc1 (stereo unspecified)	28µM	–	–	–
Cc1ccc(C(=O)Nc2onc(C)c2C#N)cc1	–	·	·	–
Cc1[nH]c2ccccc2c1SCCNC(=O)c1ccc(Br)o1	14µM	–	–	–
Cc1ccc(-c2nn(C)c(=O)c3ccccc23)cc1S(=O)(=O)N1CCOCC1	14µM	–	–	–
CC1(C)CC(=O)C(=Cc2cn(CCC#N)nc2-c2ccc(Cl)cc2)C(=O)C1	16µM	·	·	–
Cc1cc(NS(=O)(=O)c2ccc(Nc3nc(-c4ccc(O)cc4)cs3)cc2)no1	20µM	·	·	–
CCOCCc1nn2c(=O)cc(COC(=O)c3ccc4c(c3)OCO4)nc2s1	·	–	–	·
Cc1cc(C(=S)N2CCOCC2)c(C)n1-c1ccc(Cl)cc1	28.2µM	·	·	–
O=C(/C=C/N1CCOCC1)c1ccc(-c2ccccc2)cc1	28.2µM	–	–	?
CC(/C=N/n1c(-c2ccco2)n[nH]c1=S)=C\c1ccco1	14µM	–	–	–
Cc1nn(CC(=O)N2CCN(c3ccccc3)CC2)c(=O)c2cc3cc(F)ccc3n12	·	–	–	·
Cc1cc(C)cc(NC(=O)Cn2c3ncccc3c(=O)n2-c2ccc(C)c(C)c2)c1	·	–	–	·
CCOc1ccc(-c2cc(CCCC(=O)NCc3cccnc3)no2)cc1	–	?	16µM	–
C[C@@](N)(C(=O)O)c1ccc(P(=O)(O)O)cc1	–	–	–	–
CCOC(=O)Cc1csc(SCn2nnc3ccccc3c2=O)n1	–	–	–	–
Cc1cccc(NC(=O)C2CCC(CNS(=O)(=O)c3csc(C(N)=O)c3)CC2)c1C (stereo unspecified)	·	–	–	·
Cc1ccc(CNC(=O)[C@H](C)[C@H]2C[C@]2(C)[C@H](NC(=O)OCc2ccccc2)c2ccccc2)o1	25µM!	–	–	–
O=C(Nc1ccccc1C(=O)OCc1cc(=O)n2c3c(sc2n1)CCCC3)c1ccccc1	·	–	–	·
Cc1ccc(C)c(Oc2nc3c(c(=O)n(C)c(=O)n3C)n2Cc2ccccc2)c1	·	–	–	·
COc1cccc(-c2nccc(NCc3ccccc3)n2)c1	·	13µM	20µM	·
COc1cc(OC)c(Nc2cc(C)nc3nc(C)nn23)cc1Cl	–	–	–	–
Cc1cccc(NC(=O)CSc2nc3c(sc4ccccc43)c(=O)n2CCCC(=O)NC2CCCC2)c1	·	–	–	·
COc1cccc(CN(C)C(=O)c2ccc3nccnc3c2)c1	28.2µM	·	·	–
SMILES	HPGD inh	p53ts 39C kill	p53ts 32C kill	12-hLO inh
O=C(Nc1ccc2nc(SCC(=O)N3CCCc4ccccc43)sc2c1)c1ccccc1	·	–	–	·
COC(=O)N/N=C/c1ccc(-c2ccc(C)c(Cl)c2)o1	14.1µM	·	·	–
C/C(=N\Nc1nnc(-c2ccccc2)c(-c2ccccc2)n1)c1cccc([N+](=O)[O-])c1	6.3µM	·	·	–
COc1ccc(-c2cc3nc4n(c(=O)c3s2)CCC4)cc1	?	5µM	5µM	–
Oc1ccc(/C=N/Nc2ncnc3c2ncn3Cc2ccccc2)cc1O	25µM	·	·	–
O=C(O)CCC/C=C\C/C=C\C=C\[C@@H](O)C/C=C\CCCCCO	–	·	·	–
Nc1nnc(SCc2ccccc2Cl)s1	–	–	–	–
N#Cc1c(-c2ccncc2)c2c([nH]c1=S)CCCC2	22µM	·	·	–
COc1cc(C(=O)Nc2ccc(S(=O)(=O)N3CCCCC3C)cc2)cc(OC)c1OC (stereo unspecified)	–	–	–	–
CC(C)OC(=O)c1c(NC(=O)c2cccs2)sc2c1CCCC2	?	–	–	–
Cn1c(N)c(C(=O)COC(=O)CN2C(=O)c3ccccc3C2=O)c(=O)n(C)c1=O	–	·	·	–
CC1CCCN(S(=O)(=O)c2ccc(NC(=O)c3cccc(-n4cnnn4)c3)cc2)C1 (stereo unspecified)	28µM	–	–	–
C1=Nc2c(NCc3ccccc3)ncnc2Oc2ccccc21	25µM	–	–	–
Fc1ccc(CSc2nc3ccccc3[nH]2)cc1	–	·	·	–
CN1CCN(c2ncc3nc(-c4cc(F)cc(F)c4)c(=O)n(CCC#N)c3n2)CC1	·	–	–	·
O=C(Nc1ccc2nc(-c3ccco3)[nH]c2c1)c1cccs1	?	12.6µM	10µM	–
COc1cccc(-n2c(=O)c3cc(OC)c(OC)cc3n(CC(=O)Nc3ccc(F)cc3)c2=O)c1	·	–	–	·
O=c1cnc2cnc(N3CCNCC3)nc2n1C1CC1	·	–	–	·
